# Measurements reported in paper PMC7862700, “An all-to-all approach to the identification of sequence-specific readers for epigenetic DNA modifications on cytosine”.
# Experiments:
# Assay in all cases: DAPPL (digital affinity profiling via proximity ligation, sequencing); 10 mM Tris-HCl pH 7.5, 50 mM NaCl, 1 mM DTT, 4% glycerol, room temperature, 30 min; GST-TFs on glutathione beads, 16-mer random dsDNA library, 0.1% formaldehyde crosslink after washing; high values mean tight binding
# FLI1 = molecular target: T1, FLI1 (Homo sapiens, UniProt Q01543 1-452); settings: protein: recombinant; tags: N-terminal GST; dsDNA, one strand shown
# T1 sequence: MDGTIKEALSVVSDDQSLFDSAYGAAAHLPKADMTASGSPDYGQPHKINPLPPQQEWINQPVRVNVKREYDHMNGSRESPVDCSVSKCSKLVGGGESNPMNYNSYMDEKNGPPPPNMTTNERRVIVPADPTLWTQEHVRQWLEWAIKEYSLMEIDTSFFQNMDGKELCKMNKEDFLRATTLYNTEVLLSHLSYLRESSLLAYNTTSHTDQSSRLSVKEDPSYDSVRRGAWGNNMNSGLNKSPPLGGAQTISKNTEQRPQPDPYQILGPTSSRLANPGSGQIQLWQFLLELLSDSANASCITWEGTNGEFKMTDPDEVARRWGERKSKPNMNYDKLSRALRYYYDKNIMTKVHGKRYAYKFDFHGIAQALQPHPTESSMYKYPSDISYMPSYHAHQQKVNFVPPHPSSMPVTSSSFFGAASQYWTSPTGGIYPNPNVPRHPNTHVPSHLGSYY
# In short: (§1)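 In yeast, human transcription factors were expressed with a GST fusion, then pulled down on glutathione beads and given DNA barcodes. Pooled with a tag-only sample, they were exposed to 200 nmole of a 16-mer random double-stranded DNA library (Tris/NaCl/DTT/glycerol buffer, room temperature, 30 min), washed, crosslinked with 0.1% formaldehyde, proximity-ligated using BsaI/T4 ligase for 1 h at 37 °C, PCR-amplified and read on an Illumina NextSeq500. Each hexamer's frequency of reads for a factor, divided by the matching frequency for the tag-only sample, gives the binding signal.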
# ELK1 = molecular target: T2, ELK1 (Homo sapiens, UniProt P19419 1-428); settings: protein: recombinant; tags: N-terminal GST; dsDNA, one strand shown
# T2 sequence: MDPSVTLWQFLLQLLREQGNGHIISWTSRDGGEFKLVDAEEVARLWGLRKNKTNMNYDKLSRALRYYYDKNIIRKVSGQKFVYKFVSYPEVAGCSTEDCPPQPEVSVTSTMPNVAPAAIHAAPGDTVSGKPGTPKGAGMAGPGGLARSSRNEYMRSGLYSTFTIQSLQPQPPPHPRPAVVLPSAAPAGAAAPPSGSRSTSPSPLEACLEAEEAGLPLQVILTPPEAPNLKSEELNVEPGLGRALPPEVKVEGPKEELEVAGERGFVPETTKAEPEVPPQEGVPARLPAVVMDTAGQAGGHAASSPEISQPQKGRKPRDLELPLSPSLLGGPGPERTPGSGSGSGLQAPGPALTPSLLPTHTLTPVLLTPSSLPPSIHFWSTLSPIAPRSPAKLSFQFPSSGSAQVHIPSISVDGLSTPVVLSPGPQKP
# In short: as §1
# GABPA = molecular target: T3, GABPA (Homo sapiens, UniProt Q06546 1-454); settings: protein: recombinant; tags: N-terminal GST; dsDNA, one strand shown
# T3 sequence: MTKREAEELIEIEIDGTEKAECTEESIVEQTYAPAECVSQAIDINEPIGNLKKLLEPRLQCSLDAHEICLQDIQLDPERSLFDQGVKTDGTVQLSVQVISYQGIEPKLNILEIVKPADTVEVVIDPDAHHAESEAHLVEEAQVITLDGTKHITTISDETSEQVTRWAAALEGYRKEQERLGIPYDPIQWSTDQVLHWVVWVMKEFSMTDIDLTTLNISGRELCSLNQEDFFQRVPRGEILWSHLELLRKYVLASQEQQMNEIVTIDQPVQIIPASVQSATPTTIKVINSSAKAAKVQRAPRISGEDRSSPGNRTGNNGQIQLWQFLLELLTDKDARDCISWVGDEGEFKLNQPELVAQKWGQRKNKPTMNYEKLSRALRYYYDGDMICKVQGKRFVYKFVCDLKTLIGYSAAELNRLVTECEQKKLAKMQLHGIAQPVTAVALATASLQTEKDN
# In short: as §1
# ERG = molecular target: T4, ERG (Homo sapiens, UniProt P11308 1-479); settings: protein: recombinant; tags: N-terminal GST; dsDNA, one strand shown
# T4 sequence: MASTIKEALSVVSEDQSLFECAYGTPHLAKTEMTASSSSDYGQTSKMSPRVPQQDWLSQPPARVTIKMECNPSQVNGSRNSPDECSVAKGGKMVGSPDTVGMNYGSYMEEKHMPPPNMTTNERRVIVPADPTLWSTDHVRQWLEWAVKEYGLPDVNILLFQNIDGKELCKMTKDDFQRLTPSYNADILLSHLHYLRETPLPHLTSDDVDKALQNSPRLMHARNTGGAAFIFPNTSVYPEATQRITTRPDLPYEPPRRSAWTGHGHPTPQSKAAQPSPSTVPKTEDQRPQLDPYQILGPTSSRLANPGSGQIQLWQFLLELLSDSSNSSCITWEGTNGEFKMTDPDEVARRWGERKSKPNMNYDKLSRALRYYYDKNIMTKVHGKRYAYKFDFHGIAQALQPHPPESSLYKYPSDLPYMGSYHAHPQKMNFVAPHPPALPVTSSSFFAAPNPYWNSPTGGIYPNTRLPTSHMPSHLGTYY
# In short: as §1
# ELF1 = ELF1 (Homo sapiens, UniProt P32519 1-619); settings: protein: recombinant; tags: N-terminal GST; dsDNA, one strand shown
# In short: as §1
# EHF = molecular target: T5, EHF (Homo sapiens, UniProt Q9NZC4 1-300); settings: protein: recombinant; tags: N-terminal GST; dsDNA, one strand shown
# T5 sequence: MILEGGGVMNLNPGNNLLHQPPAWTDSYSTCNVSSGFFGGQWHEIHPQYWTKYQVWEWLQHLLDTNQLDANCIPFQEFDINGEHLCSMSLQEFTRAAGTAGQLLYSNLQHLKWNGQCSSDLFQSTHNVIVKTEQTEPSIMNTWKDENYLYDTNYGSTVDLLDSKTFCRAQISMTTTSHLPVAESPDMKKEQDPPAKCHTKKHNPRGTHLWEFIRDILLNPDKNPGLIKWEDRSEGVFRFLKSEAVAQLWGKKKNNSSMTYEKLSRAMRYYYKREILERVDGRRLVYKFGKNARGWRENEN
# In short: as §1
# SPI1 = SPI1 (Homo sapiens, UniProt P17947 1-270); settings: protein: recombinant; tags: N-terminal GST; dsDNA, one strand shown
# In short: as §1
# SPIB = SPIB (Homo sapiens, UniProt Q01892 1-262); settings: protein: recombinant; tags: N-terminal GST; dsDNA, one strand shown
# In short: as §1
# ELK3 = molecular target: T6, ELK3 (Homo sapiens, UniProt P41970 1-407); settings: protein: recombinant; tags: N-terminal GST; dsDNA, one strand shown
# T6 sequence: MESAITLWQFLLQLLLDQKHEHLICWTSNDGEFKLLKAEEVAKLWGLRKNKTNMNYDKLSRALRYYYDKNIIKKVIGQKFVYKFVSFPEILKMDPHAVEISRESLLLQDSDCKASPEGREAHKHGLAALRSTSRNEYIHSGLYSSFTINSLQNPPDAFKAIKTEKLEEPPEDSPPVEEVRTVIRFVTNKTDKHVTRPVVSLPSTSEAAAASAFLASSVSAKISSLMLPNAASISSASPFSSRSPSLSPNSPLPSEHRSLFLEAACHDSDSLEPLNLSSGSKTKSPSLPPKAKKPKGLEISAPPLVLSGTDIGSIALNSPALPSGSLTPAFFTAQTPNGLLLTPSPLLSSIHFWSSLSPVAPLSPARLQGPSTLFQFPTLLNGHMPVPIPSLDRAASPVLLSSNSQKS
# In short: as §1
# FEV = molecular target: T7, FEV (Homo sapiens, UniProt Q99581 1-238); settings: protein: recombinant; tags: N-terminal GST; dsDNA, one strand shown
# T7 sequence: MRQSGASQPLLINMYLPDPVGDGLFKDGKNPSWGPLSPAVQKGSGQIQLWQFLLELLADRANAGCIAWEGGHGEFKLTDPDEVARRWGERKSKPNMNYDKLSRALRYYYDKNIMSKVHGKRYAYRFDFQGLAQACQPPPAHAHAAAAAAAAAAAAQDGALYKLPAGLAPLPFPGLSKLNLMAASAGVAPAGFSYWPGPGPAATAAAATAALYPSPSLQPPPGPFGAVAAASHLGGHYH
# In short: as §1
# ETV5 = ETV5 (Homo sapiens, UniProt P41161 1-510); settings: protein: recombinant; tags: N-terminal GST; dsDNA, one strand shown
# In short: as §1
# HSF1 = HSF1 (Homo sapiens, UniProt Q00613 1-529); settings: protein: recombinant; tags: N-terminal GST; chain copies: 3; dsDNA, one strand shown
# In short: as §1
# SPIC = molecular target: T8, SPIC (Homo sapiens, UniProt Q8N5J4 1-248); settings: protein: recombinant; tags: N-terminal GST; dsDNA, one strand shown
# T8 sequence: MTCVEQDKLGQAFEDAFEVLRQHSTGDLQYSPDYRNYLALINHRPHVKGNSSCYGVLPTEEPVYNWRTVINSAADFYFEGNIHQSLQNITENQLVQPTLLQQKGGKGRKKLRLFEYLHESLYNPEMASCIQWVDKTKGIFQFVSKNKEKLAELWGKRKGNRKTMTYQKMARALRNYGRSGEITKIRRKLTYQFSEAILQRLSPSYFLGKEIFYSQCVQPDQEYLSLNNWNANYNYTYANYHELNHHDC
# In short: as §1
# ELF4 = ELF4 (Homo sapiens, UniProt Q99607 1-663); settings: protein: recombinant; tags: N-terminal GST; dsDNA, one strand shown
# In short: as §1
# ELK4 = molecular target: T9, ELK4 (Homo sapiens, UniProt P28324-2 1-405); settings: protein: recombinant; tags: N-terminal GST; dsDNA, one strand shown
# T9 sequence: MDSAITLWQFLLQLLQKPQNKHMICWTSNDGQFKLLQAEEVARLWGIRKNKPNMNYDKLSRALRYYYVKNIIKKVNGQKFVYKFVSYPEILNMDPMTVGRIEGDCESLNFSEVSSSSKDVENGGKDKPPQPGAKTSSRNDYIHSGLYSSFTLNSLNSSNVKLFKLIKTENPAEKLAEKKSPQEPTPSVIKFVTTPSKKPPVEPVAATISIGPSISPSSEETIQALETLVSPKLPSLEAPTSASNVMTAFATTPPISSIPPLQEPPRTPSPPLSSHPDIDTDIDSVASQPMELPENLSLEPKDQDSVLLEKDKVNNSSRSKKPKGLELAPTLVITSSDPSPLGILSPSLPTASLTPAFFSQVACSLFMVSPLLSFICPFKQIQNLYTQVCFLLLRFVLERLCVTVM
# In short: as §1
# ETV2 = molecular target: T10, ETV2 (Homo sapiens, UniProt O00321 1-342); settings: protein: recombinant; tags: N-terminal GST; dsDNA, one strand shown
# T10 sequence: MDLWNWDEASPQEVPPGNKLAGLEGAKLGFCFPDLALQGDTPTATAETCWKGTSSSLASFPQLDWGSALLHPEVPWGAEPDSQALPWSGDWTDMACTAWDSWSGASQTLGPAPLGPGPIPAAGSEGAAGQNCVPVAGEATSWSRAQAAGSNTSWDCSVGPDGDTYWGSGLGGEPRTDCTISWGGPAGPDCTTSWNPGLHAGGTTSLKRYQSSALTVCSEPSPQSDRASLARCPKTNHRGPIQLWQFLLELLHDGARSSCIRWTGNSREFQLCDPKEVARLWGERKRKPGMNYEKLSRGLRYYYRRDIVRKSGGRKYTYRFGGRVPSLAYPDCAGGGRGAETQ
# In short: as §1
# ELF3 = molecular target: T11, ELF3 (Homo sapiens, UniProt P78545 1-371); settings: protein: recombinant; tags: N-terminal GST; dsDNA, one strand shown
# T11 sequence: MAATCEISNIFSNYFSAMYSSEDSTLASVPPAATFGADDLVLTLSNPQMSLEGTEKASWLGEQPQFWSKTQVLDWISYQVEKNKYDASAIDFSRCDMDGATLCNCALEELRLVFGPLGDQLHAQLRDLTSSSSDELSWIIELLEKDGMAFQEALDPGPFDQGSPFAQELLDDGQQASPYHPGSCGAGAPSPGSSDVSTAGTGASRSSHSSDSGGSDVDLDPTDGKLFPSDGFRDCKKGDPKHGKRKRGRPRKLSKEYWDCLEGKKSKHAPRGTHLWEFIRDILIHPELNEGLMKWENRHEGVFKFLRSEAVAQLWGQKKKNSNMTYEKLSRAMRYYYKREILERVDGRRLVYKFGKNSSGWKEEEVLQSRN
# In short: as §1
# ETV1 = ETV1 (Homo sapiens, UniProt P50549 1-477); settings: protein: recombinant; tags: N-terminal GST; dsDNA, one strand shown
# In short: as §1
# Sequence of SPIB (Q01892 whole entry): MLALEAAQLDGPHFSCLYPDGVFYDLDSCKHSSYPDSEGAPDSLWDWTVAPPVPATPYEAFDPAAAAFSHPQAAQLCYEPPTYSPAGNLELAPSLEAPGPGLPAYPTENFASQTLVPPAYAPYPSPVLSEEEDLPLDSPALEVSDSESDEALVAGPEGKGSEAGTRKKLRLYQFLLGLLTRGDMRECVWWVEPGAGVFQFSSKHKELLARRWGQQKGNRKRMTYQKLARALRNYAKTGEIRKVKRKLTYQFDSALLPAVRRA
# Sequence of ETV1 (P50549 whole entry): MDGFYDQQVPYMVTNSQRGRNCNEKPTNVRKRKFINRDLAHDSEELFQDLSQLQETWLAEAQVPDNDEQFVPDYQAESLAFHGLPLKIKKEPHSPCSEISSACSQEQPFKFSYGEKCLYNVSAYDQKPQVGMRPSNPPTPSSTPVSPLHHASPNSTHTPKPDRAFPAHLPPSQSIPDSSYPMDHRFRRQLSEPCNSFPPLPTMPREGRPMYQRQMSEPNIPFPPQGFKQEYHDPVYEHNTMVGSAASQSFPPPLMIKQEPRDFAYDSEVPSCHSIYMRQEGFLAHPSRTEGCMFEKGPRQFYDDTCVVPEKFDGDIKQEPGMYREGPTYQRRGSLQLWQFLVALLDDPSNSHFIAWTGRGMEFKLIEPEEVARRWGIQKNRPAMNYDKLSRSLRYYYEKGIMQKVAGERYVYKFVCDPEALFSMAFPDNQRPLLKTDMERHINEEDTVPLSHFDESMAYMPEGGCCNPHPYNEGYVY
# Sequence of ELF4 (Q99607 whole entry): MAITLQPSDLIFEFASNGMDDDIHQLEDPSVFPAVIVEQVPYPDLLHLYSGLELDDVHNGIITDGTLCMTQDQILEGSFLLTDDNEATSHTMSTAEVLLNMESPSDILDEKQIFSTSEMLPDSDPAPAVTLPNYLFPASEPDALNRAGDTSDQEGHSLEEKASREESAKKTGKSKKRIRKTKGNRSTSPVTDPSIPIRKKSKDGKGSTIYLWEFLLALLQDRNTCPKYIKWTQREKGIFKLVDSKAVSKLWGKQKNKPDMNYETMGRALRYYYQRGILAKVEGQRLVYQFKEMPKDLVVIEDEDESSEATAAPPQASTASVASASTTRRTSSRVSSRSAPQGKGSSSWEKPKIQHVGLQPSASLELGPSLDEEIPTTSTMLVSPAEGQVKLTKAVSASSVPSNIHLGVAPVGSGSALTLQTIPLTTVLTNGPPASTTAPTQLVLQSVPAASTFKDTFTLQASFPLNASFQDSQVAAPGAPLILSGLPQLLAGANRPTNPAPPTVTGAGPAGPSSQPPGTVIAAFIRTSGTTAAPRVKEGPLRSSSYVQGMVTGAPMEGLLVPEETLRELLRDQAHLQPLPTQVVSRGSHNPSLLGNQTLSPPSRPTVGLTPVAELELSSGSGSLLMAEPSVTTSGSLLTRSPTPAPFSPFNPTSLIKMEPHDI
# Sequence of ELF1 (P32519 whole entry): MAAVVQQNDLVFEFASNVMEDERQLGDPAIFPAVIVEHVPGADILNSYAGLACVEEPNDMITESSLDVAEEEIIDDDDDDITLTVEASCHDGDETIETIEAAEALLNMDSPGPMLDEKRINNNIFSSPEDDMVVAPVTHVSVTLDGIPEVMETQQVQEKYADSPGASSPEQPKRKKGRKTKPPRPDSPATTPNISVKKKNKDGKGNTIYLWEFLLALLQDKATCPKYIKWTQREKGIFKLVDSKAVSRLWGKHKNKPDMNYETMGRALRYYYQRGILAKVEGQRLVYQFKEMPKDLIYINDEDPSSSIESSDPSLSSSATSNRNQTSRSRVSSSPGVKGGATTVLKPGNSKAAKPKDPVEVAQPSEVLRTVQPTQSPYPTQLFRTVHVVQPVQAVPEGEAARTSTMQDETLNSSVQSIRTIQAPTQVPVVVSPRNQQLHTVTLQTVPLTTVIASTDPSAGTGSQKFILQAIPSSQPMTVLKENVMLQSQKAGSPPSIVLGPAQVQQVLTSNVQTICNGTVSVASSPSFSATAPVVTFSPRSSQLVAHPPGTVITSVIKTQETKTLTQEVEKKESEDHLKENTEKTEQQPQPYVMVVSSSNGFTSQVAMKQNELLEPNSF
# Sequence of ETV5 (P41161 whole entry): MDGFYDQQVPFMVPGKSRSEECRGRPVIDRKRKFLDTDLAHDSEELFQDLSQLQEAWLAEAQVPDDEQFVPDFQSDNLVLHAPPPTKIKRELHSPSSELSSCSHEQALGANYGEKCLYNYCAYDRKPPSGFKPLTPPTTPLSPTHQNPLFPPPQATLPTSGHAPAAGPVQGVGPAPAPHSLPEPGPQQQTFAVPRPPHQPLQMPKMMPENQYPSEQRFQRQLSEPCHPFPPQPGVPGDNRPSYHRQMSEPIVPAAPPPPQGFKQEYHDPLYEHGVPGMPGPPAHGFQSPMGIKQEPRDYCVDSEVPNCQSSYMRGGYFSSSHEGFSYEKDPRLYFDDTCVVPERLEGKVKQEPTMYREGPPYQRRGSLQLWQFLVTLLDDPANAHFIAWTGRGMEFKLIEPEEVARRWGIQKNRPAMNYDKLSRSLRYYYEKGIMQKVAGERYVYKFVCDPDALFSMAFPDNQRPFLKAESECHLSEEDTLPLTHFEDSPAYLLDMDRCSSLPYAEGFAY
# Sequence of HSF1 (Q00613 whole entry): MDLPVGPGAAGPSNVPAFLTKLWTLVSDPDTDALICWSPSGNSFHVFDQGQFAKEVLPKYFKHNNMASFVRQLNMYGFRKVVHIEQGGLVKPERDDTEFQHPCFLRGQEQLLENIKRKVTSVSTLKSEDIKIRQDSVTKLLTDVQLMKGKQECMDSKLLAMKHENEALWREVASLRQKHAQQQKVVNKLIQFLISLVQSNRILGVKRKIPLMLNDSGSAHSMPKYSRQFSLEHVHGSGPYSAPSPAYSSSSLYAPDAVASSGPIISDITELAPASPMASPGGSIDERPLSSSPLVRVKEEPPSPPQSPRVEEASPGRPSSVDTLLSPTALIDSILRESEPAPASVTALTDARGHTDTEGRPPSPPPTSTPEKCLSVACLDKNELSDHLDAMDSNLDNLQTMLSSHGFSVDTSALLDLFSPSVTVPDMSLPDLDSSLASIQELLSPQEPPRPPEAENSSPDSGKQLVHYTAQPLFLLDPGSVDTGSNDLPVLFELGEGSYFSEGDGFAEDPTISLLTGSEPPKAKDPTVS
sequence,measurement,setting,value
GAAACT,binding signal,FLI1,"1.22 fold enrichment (6-mer frequency, TF over GST control)"
same,binding signal,ELK1,"1.21 fold enrichment (6-mer frequency, TF over GST control)"
same,binding signal,GABPA,"1.14 fold enrichment (6-mer frequency, TF over GST control)"
same,binding signal,ERG,"1.11 fold enrichment (6-mer frequency, TF over GST control)"
same,binding signal,ELF1,"1.18 fold enrichment (6-mer frequency, TF over GST control)"
same,binding signal,EHF,"1.19 fold enrichment (6-mer frequency, TF over GST control)"
same,binding signal,SPI1,"1.2 fold enrichment (6-mer frequency, TF over GST control)"
same,binding signal,SPIB,"1.14 fold enrichment (6-mer frequency, TF over GST control)"
same,binding signal,ELK3,"1.22 fold enrichment (6-mer frequency, TF over GST control)"
same,binding signal,FEV,"1.29 fold enrichment (6-mer frequency, TF over GST control)"
same,binding signal,ETV5,"1.28 fold enrichment (6-mer frequency, TF over GST control)"
same,binding signal,HSF1,"1.32 fold enrichment (6-mer frequency, TF over GST control)"
same,binding signal,SPIC,"1.25 fold enrichment (6-mer frequency, TF over GST control)"
same,binding signal,ELF4,"1.24 fold enrichment (6-mer frequency, TF over GST control)"
same,binding signal,ELK4,"1.14 fold enrichment (6-mer frequency, TF over GST control)"
same,binding signal,ETV2,"1.12 fold enrichment (6-mer frequency, TF over GST control)"
same,binding signal,ELF3,"1.19 fold enrichment (6-mer frequency, TF over GST control)"
same,binding signal,ETV1,"1.27 fold enrichment (6-mer frequency, TF over GST control)"
